Laboratory results from PubChem BioAssay AID504832 (National Center for Advancing Translational Sciences (NCATS), 2011).
About 18,000 (5.8%) of roughly 310,000 compounds were called active. Where a call stands in place of a potency, no number is given. Roughly 22% stayed inconclusive and do not appear here. This is one part of a sample in which actives are shown more often than they occur. Calls follow the shape of the dose curve; as a rule, active = well fitted inhibition curve with a large enough effect; inconclusive = small, poorly fitted or top-dose-only effect, or another doubt; inactive = no such curve, though single readings can be large or run the other way.
Potency is read from the fitted curve at half-maximal effect.

Assay: Primary qHTS for delayed death inhibitors of the malarial parasite plastid, 48 hour incubation
Conditions: P. falciparum luciferase growth in erythrocytes; series mostly up to 28.7 µM
Text: The goal of this screen is to discover new antimalarial compounds that act by inhibiting the development of the apicoplast in the malarial parasite Plasmodium falciparum. The biochemical processes that make this organelle essential for erythrocytic stage parasites are not well understood. However, antibiotics such as azithromycin and tetracycline, which target the apicoplast translational machinery, have a potent antimalarial effect.
We have developed a cell-based assay that measures parasite growth based on the expression of an integrated copy of a firefly luciferase reporter. To detect small molecules that cause this "delayed death" phenotype, erythrocytes infected with the luciferase-expressing parasites were incubated with compounds for either one or two generations, corresponding to 48 and 96 hours, respectively. Compounds that inhibit parasite growth in the second generation, but not the first, should be enriched in antimalarials that target the apicoplast. Growth inhibition is detected by a decrease in luciferase activity.
Assay Provider: David Fidock and Eric Ekland, Columbia University
Keywords: NIH Roadmap, MLPCN, MLI, MLSMR, qHTS, NCGC, qHTS, malaria, luciferase, viability
Four microliters of culture medium (RPMI 1640 with 0.5% w/v Albumax (GIBCO), 24 mM sodium bicarbonate and 10 ug/mL gentamycin) were dispensed by a Multi-drop Combi into white solid 1536-well plates (Grenier) and 23 nL compound was added by a pin tool. Four microliters of infected erythrocytes (2% hematocrit, 0.1% parasitemia final concentration) in culture medium were dispensed and the plates incubated for 48 hours at 37 C in 5% CO2. Two microliters of luciferase detection reagent was added and luminescence was detected by a ViewLux (PerkinElmer) reader.
For Cc1c(C(=O)NNC(=O)c2ccncc2)oc2ccccc12, the Potency was “inactive”. With Cc1ccc(Cn2c(C)nc3c(c2=O)c2nc4ccccc4nc2n3Cc2ccco2)cc1 the Potency was 5.86 µM (active). With CCc1ccc(OCC(=O)OC(C)C(=O)NC2CC2)cc1 (stereo not drawn) the Potency was “inactive”. With Cc1nnc(SCC(=O)N2c3ccccc3C(C)(c3ccc(Cl)cc3)CC2(C)C)s1 (stereo not drawn) the Potency was 10.4 µM (active). For CC(CN1CCCCC1)c1ccccc1 (stereo not drawn), the Potency was “inactive”. For Cc1nn(C)c(Cl)c1CN1CCC(Oc2ccc(C(=O)N3CCCC3)cc2)CC1, the Potency was “inactive”. With CC(NC(=O)CN(C)S(=O)(=O)c1ccc(F)cc1)C1CC2CCC1C2 (stereo not drawn) the Potency was “inactive”. With Nc1nc(SCc2cccc(Br)c2)n[nH]1 the Potency was “inactive”. With CC12CCC(C(=O)N3CCN(c4ncccn4)CC3)(c3nc4ccccc4nc31)C2(C)C (stereo not drawn) the Potency was 11.7 µM (active). With CSc1nc(-c2ccccc2)nc(C(Cl)Cl)n1 the Potency was “inactive”. For CCN1CCCC1CNC(=O)c1cc2cc(OC)c(OC)cc2[nH]1 (stereo not drawn), the Potency was “inactive”. With COc1cc2c(cc1OC)CN(C(=O)c1ccc(S(=O)(=O)N3CCCCCC3)cc1)CC2 the Potency was 6.57 µM (active). For CC(C)(CNCC(O)c1ccccc1)N1CCOCC1 (stereo not drawn), the Potency was “inactive”. With COc1ccc(C(=O)NC(=S)N2CCNC(=O)C2CC(=O)OC(C)C)cc1 (stereo not drawn) the Potency was “inactive”. With CN(CCNC(=O)c1cc2c(-c3ccccc3F)nn(C)c2s1)C1CCCCC1 the Potency was 1.65 µM (active). In the case of COCCNC(=O)c1ccc(N2CCC3(CC2)OCCO3)c([N+](=O)[O-])c1, the Potency is reported as “inactive”. With COc1cc(OC)c(NS(=O)(=O)c2cn(C)cn2)cc1Cl the Potency was “inactive”. For CC(C)Cn1cnc2c1c(=O)n(CC(O)c1ccccc1)c(=O)n2CC(C)C (stereo not drawn), the Potency was 4.65 µM (active). For Cc1[nH]c(C)c(S(=O)(=O)N2CCN(c3cccc(C(F)(F)F)c3)CC2)c1C(=O)N1CCCC1, the Potency was “inactive”. For Cn1c(-c2ccc(F)cc2)cnc1SCC(=O)NCc1ccco1, the Potency was “inactive”. For CSc1ccccc1NC(=O)C(C)N1C(=O)c2ccccc2S1(=O)=O (stereo not drawn), the Potency was “inactive”. For COc1cccc(-c2nc(CS(=O)CC(=O)NCc3ccc(F)cc3)c(C)o2)c1 (stereo not drawn), the Potency was “inactive”. With COc1ccc(-c2csc(NC(=O)COC(=O)Cc3ccc(Cl)cc3Cl)n2)cc1 the Potency was “inactive”. In the case of COc1ccc(C(=O)NC2CCN(C(=S)Nc3ccccc3)CC2)cc1, the Potency is reported as “inactive”. In the case of CCC(=O)Nc1ccc2c(c1)nc(CCN1CCN(c3ccccn3)CC1)n2C, the Potency is reported as “inactive”. For O=C(O)c1ccccc1CSc1nc2ccccc2s1, the Potency was “inactive”. In the case of Cc1ccc(S(=O)(=O)N2CCN(c3ccccc3)CC2)cc1C, the Potency is reported as “inactive”. In the case of COc1ccccc1C(=O)NCCC(=O)NN1C(=O)NC2(CCCCC2)C1=O, the Potency is reported as “inactive”. In the case of O=C(NCCC1CCCCN1S(=O)(=O)c1ccccc1)C(=O)NCC1CCCO1 (stereo not drawn), the Potency is reported as “inactive”. In the case of CC(C)Cc1cc(C(=O)NCCc2ccccc2)no1, the Potency is reported as “inactive”. In the case of CC(=O)Nc1ccc(Nc2cc(C)nc(Nc3ccc(NC(C)=O)cc3)n2)cc1, the Potency is reported as 1.65 µM (active). With COc1ccc(N2CC(NS(=O)(=O)c3ccc4ccccc4c3)CC2=O)cc1 (stereo not drawn) the Potency was “inactive”. In the case of O=C(Nc1ccccc1Cl)Nc1cccc2cccnc12, the Potency is reported as “inactive”. For O=C(c1c(F)cccc1Cl)N1CCN(c2ccccn2)CC1, the Potency was “inactive”. With O=C(NCCCN1CCCC1=O)C(=O)NCC1OCCN1S(=O)(=O)c1ccc(Br)cc1 (stereo not drawn) the Potency was “inactive”. In the case of COc1ccc2ccn(C)c2c1, the Potency is reported as “inactive”. For CCOC(=O)c1cc(Sc2ccccc2N)cc(C(=O)OCC)n1, the Potency was 0.147 µM (active). In the case of Cc1cc(C)n(-c2nc(C(F)(F)F)nc3ccccc23)n1, the activity change, negative = inhibition is reported as 31.4% [at 5.75 µM] (inactive). For COc1ccc(Br)cc1/C=N/n1c(C)nnc1C, the Potency was “inactive”. With O=C(NC1CCCC1)C(c1ccco1)N(C(=O)c1csnn1)c1ccccc1 (stereo not drawn) the Potency was “inactive”. For Cc1nn(C)c(C)c1NS(=O)(=O)c1ccc(OC(F)(F)F)cc1, the Potency was “inactive”. For CC(CNc1ccc([N+](=O)[O-])c2cccnc12)Nc1c([N+](=O)[O-])cc(C(F)(F)F)cc1[N+](=O)[O-] (stereo not drawn), the Potency was 10.4 µM (active). In the case of Cc1ccc(Cn2c(=N)c(S(=O)(=O)c3ccc(C)cc3)cc3c(=O)n4ccccc4nc32)cc1, the Potency is reported as “inactive”. In the case of Cc1noc(C)c1COC(=O)c1cc2ccccc2cc1O, the Potency is reported as “inactive”. In the case of COc1ccc(C(=O)NC(=S)N2CCCCC2c2cccnc2)cc1OC (stereo not drawn), the Potency is reported as “inactive”. For COc1ccc(C(=O)COC(=O)CNC(=O)c2cccs2)cc1Br, the Potency was “inactive”. In the case of CCc1cccc(CC)c1NC(=S)Nc1ccc2cn[nH]c2c1, the Potency is reported as “inactive”. With COCCN1C(=O)N(c2ccc(Cl)cc2)C(=O)C1CC(=O)Nc1cc(OC)cc(OC)c1 (stereo not drawn) the Potency was “inactive”. In the case of Cc1nn(C(=O)c2ccoc2C)c(N)c1-c1ccccc1, the Potency is reported as “inactive”. For CCCCn1c(N)c(N(CCOC)C(=O)CSCC(=O)Nc2cccc(C)c2)c(=O)[nH]c1=O, the Potency was “inactive”. For COCCNc1cc(NCCOC)c([N+](=O)[O-])cc1[N+](=O)[O-], the Potency was “inactive”. With CCCCn1c(N)c(N(CC(C)C)C(=O)c2cnc(C)cn2)c(=O)[nH]c1=O the Potency was “inactive”. For CN1CCc2nc(SC(C(=O)O)c3ccccc3)c(C#N)c(-c3cccs3)c2C1 (stereo not drawn), the Potency was “inactive”. In the case of CCCc1cc(=O)oc2c(C)c(OCC(=O)N3CCC(C(=O)O)CC3)ccc12, the Potency is reported as “inactive”. With CC(=O)Nc1ccc(NC(=O)CSc2nnc(C3CC3)n2-c2ccccc2)cc1 the Potency was “inactive”. In the case of COc1ccc(/C=C2/C(=O)N(c3ccccc3)N=C2C)c(OC)c1, the Potency is reported as “inactive”. In the case of CCNC(=O)N1CCN(S(=O)(=O)c2ccc3c(c2)OCCCO3)CC1, the Potency is reported as “inactive”. In the case of COCCNC(=O)CSc1nc2sccc2c(=O)n1-c1ccccc1, the Potency is reported as “inactive”. For O=C(CN1CCC(NC(=O)C2CC2)CC1)Nc1ccccc1[N+](=O)[O-], the Potency was “inactive”. For CCC(=O)Nc1ccc(S(=O)(=O)Nc2c(NC)c3ccccc3oc2=O)cc1, the Potency was “inactive”. With O=C(CSc1ccc(-c2ccc(Br)cc2)nn1)NCC1CCCO1 (stereo not drawn) the Potency was “inactive”. In the case of COc1ccccc1OC(C)C(=O)Nc1ccc(S(=O)(=O)Nc2nccs2)cc1 (stereo not drawn), the Potency is reported as “inactive”. For COc1ccc(CCNS(=O)(=O)c2cccc([N+](=O)[O-])c2)cc1, the Potency was “inactive”. For CC(OC(=O)/C=C/c1ccccc1)C(=O)Nc1ccc(C(N)=O)cc1 (stereo not drawn), the Potency was “inactive”. With O=C1NC(c2cccc(Cl)c2)Nc2ccccc21 (stereo not drawn) the Potency was “inactive”. With CC(C)OC(=O)c1ccc(COc2ccc3ccc(=O)oc3c2)o1 the Potency was “inactive”. With CC(NC(=O)c1ccccc1F)c1cccc2ccccc12 (stereo not drawn) the Potency was “inactive”. With COc1cc(/C=N/Nc2nc3ccccc3s2)ccc1O the Potency was “inactive”. In the case of CC(=O)Nc1ccc(S(=O)(=O)N(C)c2nc3ccccc3nc2Cl)cc1, the Potency is reported as “inactive”. In the case of Cc1cc(N/N=C\c2ccc(Br)cc2)nc(-n2nc(C)cc2C)n1, the Potency is reported as 1.04 µM (active). In the case of COc1ccc(-c2c3c(=O)n(C)c(=O)n(C)c3cn2-c2cccc(OC)c2)cc1, the Potency is reported as 11.7 µM (active). With O=C(NCCN1CCOCC1)/C(=C/c1ccc(F)cc1)NC(=O)c1ccccc1 the Potency was “inactive”. With CC1=NN(/C(=N\c2nnc(C)s2)Nc2ccccc2)[C@H](c2ccc(C)cc2)S1 the Potency was 8.28 µM (active). In the case of O=C(NCc1ccccc1)C1=C[C@H](C2CC2)C[C@H](OCc2ccc(CO)cc2)O1, the Potency is reported as “inactive”. In the case of CCCN1CCN(C(=O)CCCNC(=O)c2ccc(Cl)cc2)CC1, the Potency is reported as “inactive”. With COc1ccc(S(=O)(=O)N2CCC(C(=O)N3CCCC3)CC2)cc1C the Potency was “inactive”. In the case of Cc1[nH]c2ccccc2c1C(=O)C(C)Sc1nnc(C2CC2)o1 (stereo not drawn), the Potency is reported as 3.7 µM (active). With COc1ccc(/C=N/NC(=O)c2ccc(Cl)cc2)cc1COC(C)=O the Potency was “inactive”. With COc1cccc(NC(=O)C(=O)c2cn(CC(=O)N3CCOCC3)c3ccccc23)c1 the Potency was “inactive”. For O=C(OCC1OC(Oc2ccc(O)cc2)C(O)C(O)C1O)c1ccccc1 (stereo not drawn), the Potency was “inactive”. In the case of Cc1c(C(=O)N2CCN(c3ccc(F)cc3)CC2)oc2c1C(=O)CCC2, the Potency is reported as “inactive”. With COc1ccc(S(=O)(=O)N2CCN(CC(=O)NCC3(N4CCOCC4)CCCCC3)CC2)cc1 the Potency was 9.28 µM (active). In the case of Cc1ccc(S(=O)(=O)n2cccc2CO)cc1, the Potency is reported as “inactive”. In the case of O=C(CNc1ccccc1N1CCCC1=O)Nc1cc(Cl)ccc1-n1cncn1, the Potency is reported as “inactive”. In the case of Cc1c(CCOC(=O)CC23CC4CC(CC(C)(C4)C2)C3)sc[n+]1Cc1ccc([N+](=O)[O-])cc1, the Potency is reported as 2.62 µM (active). With C[C@@H](NC(=O)c1nc[nH]c1C(=O)N1CCN(C(=O)OC(C)(C)C)CC1)c1ccccc1 the Potency was “inactive”. In the case of CN(Cc1ccccc1)C(=O)c1ccc(COc2ccccc2)cc1, the Potency is reported as “inactive”. With CCCCC[C@H]1CN(C2CCCCC2)C(=O)[C@@H]1CC(=O)NCc1ccc(OC)cc1 the Potency was “inactive”. For CCCc1ccc(OCC(O)CN2CCN(CCO)CC2)cc1 (stereo not drawn), the Potency was “inactive”. With COC(=O)c1[nH]c2ccccc2c1NC(=O)CN1CCCc2ccccc21 the Potency was 2.08 µM (active). For O=C(Nc1ccc(C(F)(F)F)cc1)c1cccc(-n2cnnn2)c1, the Potency was 10.4 µM (active). For COc1ccccc1Nc1nnc(SC(C)C(=O)NC2CC2)s1 (stereo not drawn), the Potency was 10.4 µM (active). For CC(C)c1nnc(NC(=O)COC(=O)/C=C/c2ccc([N+](=O)[O-])cc2)s1, the Potency was “inactive”. For CCCCN(C(=O)c1ccc(C)o1)c1c(N)n(CCCC)c(=O)[nH]c1=O, the Potency was “inactive”. For O=C(c1cc(-c2ccco2)nc2ccccc12)N(Cc1nnc(-c2ccc(Cl)cc2)o1)C1CC1, the Potency was 4.15 µM (active). In the case of CCc1ccc(C(=O)NN=C2CCCCCC2)s1, the Potency is reported as “inactive”. For CCCCCc1c(C)nc(N2CCN(Cc3ccc4c(c3)OCO4)CC2)[nH]c1=O, the Potency was “inactive”. With COc1ccc(NC(=S)NC2CCS(=O)(=O)C2)cc1 (stereo not drawn) the Potency was “inactive”. With O=C(CCc1nnc(Cc2ccc3c(c2)OCO3)o1)NCCc1ccccc1Cl the Potency was “inactive”. With Cc1cccc(CNS(=O)(=O)c2ccc(-c3cnc(C4CC4)o3)cc2)c1 the Potency was “inactive”. With COc1ccc(C)cc1Nc1nc(C)nc2c1oc1ccccc12 the Potency was “inactive”. In the case of Cc1ccc(/C([O-])=C(/C(=S)NCc2ccco2)[n+]2ccccc2)cc1[N+](=O)[O-], the Potency is reported as 10.4 µM (active). For CC1(C(=O)NNC(=S)NCC2CCCO2)CC1(Cl)Cl (stereo not drawn), the Potency was “inactive”.
